The molecules below were run against NADPH oxidase 2 (Homo sapiens) (UniProt P04839) (assay: compounds shifting NOX2 Amplex Red fluorescence – cell-based, HEK293-NOX2, PMA-stimulated, NOX inhibitor project, primary screen (AID 1159; further: test concentration not given here)). Details: 45 min, higher = more signal, called active from +8 up or from −8 down.
Sequence of NADPH oxidase 2 (Homo sapiens) (P04839 whole entry, looked up): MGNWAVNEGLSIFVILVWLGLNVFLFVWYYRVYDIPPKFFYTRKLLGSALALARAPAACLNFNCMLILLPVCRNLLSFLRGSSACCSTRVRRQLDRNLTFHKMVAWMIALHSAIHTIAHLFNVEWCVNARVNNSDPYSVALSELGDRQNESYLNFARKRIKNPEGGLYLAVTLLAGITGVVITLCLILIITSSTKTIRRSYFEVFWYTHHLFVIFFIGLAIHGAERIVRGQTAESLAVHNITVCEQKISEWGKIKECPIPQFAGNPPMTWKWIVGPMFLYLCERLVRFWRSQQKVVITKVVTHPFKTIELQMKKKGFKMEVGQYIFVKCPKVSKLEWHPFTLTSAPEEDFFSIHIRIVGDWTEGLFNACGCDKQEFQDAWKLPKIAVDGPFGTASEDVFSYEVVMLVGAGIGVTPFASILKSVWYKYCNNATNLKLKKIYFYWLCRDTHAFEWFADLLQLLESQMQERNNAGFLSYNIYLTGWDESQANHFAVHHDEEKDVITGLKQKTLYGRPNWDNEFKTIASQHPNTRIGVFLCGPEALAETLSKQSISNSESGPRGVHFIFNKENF

z-score, inactive:
CC(=O)OC[C@H]1O[C@@H](ON=C(C)C)[C@H](OC(C)=O)[C@@H](OC(C)=O)[C@@H]1OC(C)=O 1.27
CC(C)=CCCC(C)=CCON=C1[C@H]2CCn3c(=O)n(-c4ccccc4)c(=O)n3[C@H]2[C@H](O)[C@@H]2O[C@H]12 0.856
COC(=O)CC=C[C@@H](C)[C@@H](C=NOC[C@@H](C)[C@H](OCc1ccccc1)C(C)C)OC 0.64
CCOC(=O)CCN1C(=O)[C@H]2[C@H]3[C@H](O)[C@H](O)CC(=NO[C@@H]4O[C@H](CO)[C@@H](O)[C@H](O)[C@H]4O)[C@@H]3CC[C@H]2C1=O -2.95
COC(=O)[C@H](C)NC(=O)CCC1CC(OC(=O)NCc2ccc3c(c2)OCO3)CC2(CCCC(COC(=O)NCCc3ccc(Cl)cc3)O2)O1 (stereo not given in full) 1.73
CC(CCN1CCCc2nc(C)c(C)cc21)=NOC[C@@H](O)COCc1ccco1 -0.869
CC(CCN1CCCCc2nc(C)c(C)cc21)=NO[C@@H](C)c1cc(-c2c(C)cc(C)cc2C)no1 -1.79
C[C@H]1CC[C@@H](C(=O)O)N[C@@H]1c1ccc(C#Cc2ccccc2)cc1 -0.217
COc1ccc(O[C@H]2C=C[C@@H](c3ccccc3)O[C@@H]2COC(=O)NCc2cccc3ccccc23)cc1 0.5
CC(C)CON=C1C[C@@H](O)[C@@H](O)[C@@H]2[C@@H]3C(=O)N(C(C)(C)C)C(=O)[C@@H]3CC[C@@H]12 0.571
CC(C)CON=C1[C@H]2CCn3c(=O)n(C)c(=O)n3[C@H]2[C@H](O)[C@@H]2O[C@H]12 -0.5
CCOC(=O)CCN1C(=O)[C@H]2[C@H]3[C@H](O)[C@H](O)CC(=O)[C@@H]3CC[C@H]2C1=O 0.583
CC1(C)O[C@H]2OC([C@H](O)CON3C(=O)c4ccccc4C3=O)[C@H](O)[C@H]2O1 (stereo not given in full) 0.821
COc1cccc([C@H](O)Cn2cc(-c3ccc(CON=C(C)C)cc3)nn2)c1 0.0342
COCC#Cc1ccc([C@@H]2N[C@H](C(=O)O)CC[C@H]2C)cc1 -2.01
O=C1C[C@H](c2ccccc2)[C@H](c2ccc(Br)cc2)O1 0.146
CCCNC(=O)OC[C@H]1O[C@H](CCON=C[C@@H](NS(=O)(=O)c2ccc(C)cc2)[C@H](C)C=CCC(=O)OC)C=C[C@@H]1Oc1ccc(OC)cc1 0.173
CCOC(=O)[C@H](Cc1ccccc1)NC(=O)CCC1CC(OC(=O)NCCc2ccc(F)cc2)CC2(CCCC(COC(=O)NCCOc3ccccc3)O2)O1 (stereo not given in full) 1.26
C=CC[C@@H]1C=C[C@H](Oc2ccc(C)cc2)[C@@H](COC(=O)NCc2cccc3ccccc23)O1 0.839
O=C1C2=CC[C@H]3C(=O)N(C[C@@H]4CCCO4)C(=O)[C@H]3[C@H]2[C@H](O)[C@@H]2O[C@H]12 -1.35
CSCC[C@@H]1NC(=O)CC=C[C@@H](C)COC(=O)[C@H](C)COC1=O -1.01
COC(=O)[C@H](Cc1ccccc1)NC(=O)[C@@H](C)CO 0.966
O=C1[C@H]2[C@H]3[C@H](O)[C@H](O)CC(=NOCc4ccccc4)[C@@H]3CC[C@H]2C(=O)N1c1cccc(Oc2ccccc2)c1 -1.11
CC(C)C(=O)N[C@H]1CCCN1C(=O)C=Cc1ccccc1 0.679
CCN1C(=O)[C@H]2[C@H]3[C@H](O)[C@H](O)CC(=NOCC(C)C)[C@H]3CC[C@H]2C1=O -5.92
C#CCCCON=C1[C@H]2CCn3c(=O)n(Cc4cc5c(cc4Cl)OCO5)c(=O)n3[C@H]2[C@H](O)[C@@H]2O[C@H]12 -0.331
COC(=O)[C@H](C)NC(=O)CCC1CC(OC(=O)NCc2cccc3ccccc23)CC2(CCCC(COC(=O)NCCOc3ccccc3)O2)O1 (stereo not given in full) 0.00289
CO[C@H]1COC(=O)CC=C[C@@H](C)COC(=O)[C@H]2CCCN2C(=O)CC=C[C@H]1C -0.166
O=C1C[C@@H](O)[C@@H](O)[C@@H]2[C@@H]3C(=O)N(C4CCCCC4)C(=O)[C@@H]3CC[C@@H]12 -0.0439
CN1CCc2nc(-c3ccccc3)c(-c3ccccc3)cc2C1 -0.512

— PubChem BioAssay
